We go through 14 compounds from PubChem BioAssay (NCI).

Holding throughout (experiment): NCI-60 one-dose screen, 48 h (100 = growth as untreated, 0 = no growth, -100 = all killed)
Holding throughout (conditions): 10 µM unless noted

Test [1] relates to HCT-15 colon.
For test [2], the system named is HT29 colon.
The subject of test [3] is SNB-75 CNS.
The subject of test [4] is SNB-19 CNS.
In test [5] the test system is U251 CNS.
Test [6] relates to PC-3 prostate.
Test [7] deals with SK-MEL-5 melanoma.
Test [8] has as its system UACC-62 melanoma.
Test [9] deals with LOX IMVI melanoma.
Test [10] concerns SK-MEL-28 melanoma.
Test [11] deals with SK-MEL-2 melanoma.
In test [12] the test system is EKVX NSCLC.
The test system of test [13] is SN12C renal.
For test [14], the system named is UO-31 renal.
Test [15] has as its system TK-10 renal.
Test [16] concerns ACHN renal.
Test [17] deals with CAKI-1 renal.
The test system of test [18] is A498 renal.
The test system of test [19] is CCRF-CEM leukemia.
For test [20], the system named is MOLT-4 leukemia.

The panel holds about 83,000 compounds, 20% with a hit somewhere; the sample as a whole holds those more often.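 Single-dose data. Exposure time 48 hours. Values below 10 considered active.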 Values without a mark were called inactive. Active and inactive are the calls of the source.

Regarding `N=C(N)c1ccc(-c2ccc(-c3ccc(Cl)cc3Cl)s2)cc1`, the growth in test [1] was -70.6% (active); in test [2], 3.85% (active); in test [3], 88.5%; in [4], 10.9%; in [5], -45.4% (active); in test [6], 0.127% (active). In addition, the growth in [7] is 89.3%; in [8] it was 74.8%; in test [9], -89.3% (active); in test [10] it was 105%; in test [11], 104%; in test [12], 63.5%. The growth was 16% in [13]; 21.8% in [14]; 110% in [15]; -28% (active) in test [16]; -67.3% (active) in [17]; 86.3% in test [18]. Besides, the results for the growth in [19] and in test [20] were -3.15% (active) and -24.3% (active), respectively.
As for `O=C1/C(=C/c2cn(-c3ccccc3)nc2-c2ccccc2)SC(=S)N1C1CCCCC1`, the growth is 109% in test [1]; 111% in test [2]; 99.2% in test [3]; 96.9% in [4]; 107% in test [5]; 96.3% in [6]. For the same compound, the growth in [7] was 100%; in test [8] it was 92.6%; in [9] it was 91%; in [10] it was 101%; in [11], 108%; in test [12], 97.4%. Also, the growth in test [13] is 92.9%; in [14], 94.2%; in test [15], 117%; in test [16] it was 102%; in [17] it was 85.2%; in [18] it was 66.9%. Further, the results for the growth in [19] and in test [20] were 107% and 108%, respectively.
Regarding `c1ccc2cc(C[n+]3ccn(CCCCCCCCCCn4cc[n+](Cc5ccc6ccccc6c5)c4)c3)ccc2c1`, the growth is 50.5% in [1]; -32.5% (active) in [2]; -1.15% (active) in test [3]; 22.8% in test [4]; 11.7% in test [5]; 7.04% (active) in [6]. In addition, the growth was -56.4% (active) in [7]; 16.9% in test [8]; -53.9% (active) in test [9]; 20.6% in test [10]; -39.4% (active) in test [11]; 13.7% in test [12]. Moreover, the growth in test [13] is 4.24% (active); in [14], 77.5%; in test [15], 15.1%; in test [16], 52.2%; in test [17], 74.7%; in test [18], 9.69% (active). For the same compound, the growth was -4.14% (active) in test [19] and -43.6% (active) in [20].
Turning to `Cc1[nH]c(C(=O)Nc2ccc(C(=O)N3CCN(c4cc5c(cc4F)c(=O)c(C(=O)O)cn5C4CC4)CC3)cc2OC(C)C)c(Cl)c1Cl`, the growth in test [1] is 18.1%; in test [2], 37.3%; in test [3] it was 67.8%; in test [4] it was 89.8%; in test [5], 36.4%; in test [6], 59.1%. Moreover, the growth in [7] was 75.3%; in test [8], 81.8%; in [9] it was 21.6%; in [10], 86.6%; in [11], 105%; in test [12], 80.5%. In addition, the growth in test [13] is 31.2%; in test [14] it was 56.2%; in test [15], 82.7%; in [16], 67.9%; in [17], 74.8%; in test [18], 55.6%. Moreover, the figures for the growth in [19] and in [20] were 53% and 93.3%, respectively.
For the compound `CCC(=O)Oc1ccc(-c2ccccc2)cc1Br`, the growth in [1] is 105%; in test [2], 101%; in test [3] it was 95.1%; in test [4], 112%; in [5], 103%; in [6] it was 95.4%. Moreover, the growth in [7] was 98.3%; in test [8] it was 109%; in test [9] it was 107%; in [10], 110%; in test [11] it was 110%; in test [12], 102%. The growth was 104% in [13]; 102% in test [14]; 101% in [15]; 113% in [16]; 98.7% in [17]; 63.5% in test [18]. The figures for the growth in [19] and in test [20] were 102% and 111%, respectively.
As to `COc1cc2c(cc1OCCCN1CCN(CCCOc3cc4c(cc3OC)C(=O)N3CCC[C@H]3C=N4)CC1)C=CC(C)(C)O2`, the growth in test [1] was -98% (active); in test [2] it was -100% (active); in [3], -98.2% (active); in [4], -94.6% (active); in [5] it was -98.5% (active); in test [6], -75.3% (active). In addition, the growth in test [7] was -100% (active); in test [8], 1.28% (active); in test [9] it was -98.6% (active); in [10] it was -100% (active); in test [11] it was -77% (active); in test [12], -100% (active). For the same compound, the growth in [13] is -65.7% (active); in [14] it was -58.8% (active); in test [15] it was -83.6% (active); in test [16], 4.25% (active); in test [17], -71% (active); in test [18] it was -100% (active). In addition, the growth in [19] was -48.6% (active); in test [20], -12.8% (active).
With `COc1ccc(C(=O)Nc2cccc(-c3cc(=O)c4c(OC)c(OC)c(OC)cc4o3)c2)cc1`, the growth in test [1] is 45.2%; in test [2], 46.7%; in test [3] it was 67.6%; in test [4] it was 64.6%; in test [5], 72.3%; in test [6], 31.9%. Besides, the growth in test [7] is 50.2%; in test [8] it was 55.4%; in test [9], 41.9%; in [10] it was 69%; in [11] it was 61.3%; in test [12], 77.3%. Besides, the growth is 50% in [13]; 26.5% in test [14]; 76.7% in test [15]; 47% in test [16]; 57.4% in [17]; 69.3% in test [18]. The growth in test [19] is 27.5%; in [20], 23.3%.
As for `COc1c(C(=O)Nc2ccc(C)c(Br)c2)ccc2ccccc12`, the growth in [1] is 61.2%; in test [2], 78.5%; in test [3], 88.4%; in test [4], 95.3%; in test [5], 96.2%; in test [6], 87.7%. Also, the growth in test [7] was 98.3%; in test [8] it was 71.6%; in test [9] it was 95.1%; in test [10], 93.3%; in test [11], 102%; in test [12] it was 66.3%. Besides, the growth was 96.8% in test [13]; 85.5% in test [14]; 103% in [15]; 104% in test [16]; 71.9% in test [17]; 91.2% in test [18]. Also, the values for the growth in test [19] and in test [20] were 91.3% and 73.7%, respectively.
Take `O=c1c2cnn(-c3ccccc3)c2n2c(CN3CCOCC3)nnc2n1-c1ccccc1`: the growth is 101% in [1]; 74.9% in [2]; 98% in test [3]; 106% in test [4]; 89.4% in test [5]; 78.2% in test [6]. Besides, the growth in test [7] was 102%; in test [8], 98%; in test [9], 96.9%; in test [10], 107%; in [11], 79.1%; in test [12] it was 102%. The growth in test [13] is 104%; in [14], 87.6%; in test [15], 71.4%; in test [16], 95.2%; in [17], 92.4%; in test [18], 106%. The growth is 96.8% in test [19] and 100% in test [20].
Regarding `CC(C)c1ccc(-n2c(=S)[nH]c3sc4cc(O)ccc4c3c2=O)cc1`, the growth in test [1] was 97.7%; in [2] it was 113%; in test [3], 85.9%; in test [4], 90.4%; in [5], 103%; in test [6] it was 100%. Also, the growth in [7] was 98.6%; in test [8], 93.6%; in [9], 96.9%; in test [10], 103%; in test [11], 121%; in [12] it was 103%. Moreover, the growth in test [13] was 99.5%; in test [14], 77%; in [15], 123%; in [16], 99%; in test [17] it was 91.7%; in [18] it was 61.5%. The results for the growth in [19] and in test [20] were 103% and 98%, respectively.
Regarding `COc1cccc(CNc2ccc3ncnc(Nc4ccc(F)c(Cl)c4)c3c2)c1`, the growth in [1] was 53.2%; in test [2], 88.3%; in test [3] it was 79.3%; in [4], 69%; in [5] it was 71.4%; in [6], 52.7%. Moreover, the growth was 89.5% in test [7]; 81.1% in [8]; 69.8% in test [9]; 107% in [10]; 94.9% in test [11]; 26% in test [12]. The growth in [13] was 52.8%; in test [14], 32.5%; in [15], 29.8%; in test [16], 26.2%; in test [17], 34.6%; in test [18] it was 45.1%. For the same compound, the growth in test [19] was 75.1%; in test [20], 69.9%.
With `O=C(CN1CCOCC1)Nc1nc(-c2cc3ccccc3oc2=O)cs1`, the growth in [1] was 104%; in test [2], 103%; in test [3] it was 82.2%; in test [4] it was 101%; in [5], 98.7%; in test [6], 97.5%. In addition, the growth in test [7] was 99.2%; in [8], 92.5%; in test [9], 95.6%; in test [10] it was 104%; in test [11], 114%; in test [12], 99%. Further, the growth in test [13] is 101%; in test [14], 70.6%; in test [15], 154%; in [16], 93.1%; in test [17], 82.4%; in test [18], 102%. The growth in [19] was 103%; in test [20] it was 104%.
Consider `COc1ccc(C(=O)N2c3ccccc3Sc3ccccc32)c(OC)c1`, for which the growth is 19.2% in test [1]; -0.815% (active) in test [2]; 18.5% in [3]; 31.7% in test [4]; 24.5% in test [5]; 10.5% in test [6]. The growth was 19% in test [7]; 13.8% in [8]; 37.8% in test [9]; 57.9% in [10]; 38.3% in [11]; 34% in test [12]. The growth is 51.6% in test [13]; 48.3% in test [14]; 55.8% in test [15]; 43.5% in test [16]; 36.8% in [17]; 5.16% (active) in [18]. Besides, the growth was 16.5% in test [19] and 12% in test [20].
Turning to `Nc1cc(C(=O)NC[C@H]2CN(c3ccc(N4CCC(C(=O)O)CC4)cc3)C(=O)O2)ccc1Cl`, the growth in [1] is 102%; in test [2] it was 104%; in test [3], 84.8%; in [4], 98.7%; in test [5], 103%; in [6], 101%. Also, the growth is 103% in test [7]; 95.8% in [8]; 97% in test [9]; 109% in [10]; 115% in [11]; 95.3% in test [12]. Further, the growth was 98.8% in test [13]; 80.4% in [14]; 104% in test [15]; 101% in test [16]; 87.7% in test [17]; 95.8% in test [18]. The results for the growth in [19] and in test [20] were 104% and 99.4%, respectively.
